SARS 3CLpro inh: SARS-CoV 3CLpro protease inhibition; P0C6X7; recombinant SARS-CoV 3CLpro, quenched FRET peptide cleavage; inhibition, % at 6 µM; hit rate 0.14% among 290,000; AID 1706; in the data active means inhibition above about 12%
ugtP null kill: growth inhibition of S. aureus ugtP deletion strain. S. aureus RN4220 ugtP deletion, OD600 growth, 16 h. growth inhibition, % (test concentration not listed). AID 1259309. hit rate 0.54% among 330,000; in the data active means growth inhibition above about 68%;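 further: plate controls were untreated wells for no effect and antibiotic for full effect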
Sa RN4220 lethal: kills Staphylococcus aureus RN4220; S. aureus RN4220 growth, OD600, 16 h; inhibition, % (no concentration beside the values); AID 1259311; hit rate 0.33% among 330,000; in the data active means inhibition above about 85%;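 further: plate controls were untreated cells for no effect and reference antibiotic for full effect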
CCHF vOTU inh-1: CCHFV vOTU protease inhibition | Pep-AMC fluorescence | inhibition, % at 11.5 µM | hit rate 0.55% among 370,000 | AID 651958; further: 0% = vehicle wells with enzyme and 100% = no enzyme wells
MazF activator: activators of E. coli MazEF toxin-antitoxin RNase. P0AE70. FAM/BHQ RNA-DNA oligo cleavage fluorescence, 5 h. activation, % at 20 µM. hit rate 0.32% among 350,000. AID 504720; in the data active means activation above about 50%
Target sequence (P0AE70 whole entry, looked up): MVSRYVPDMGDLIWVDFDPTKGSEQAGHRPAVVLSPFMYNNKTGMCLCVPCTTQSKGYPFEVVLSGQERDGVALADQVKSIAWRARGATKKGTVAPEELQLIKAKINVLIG
Mtb bLac sens: beta-lactam sensitization of Mtb H37Rv. M. tuberculosis H37Rv growth with meropenem, percent inhibition. inhibition, % at 25 µM. hit rate 0.27% among 330,000. AID 434955; call rule not given here;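 further: growth measured after seven days incubation then overnight dye step; 0% = bacteria only wells and 100% = bacteria with antibiotic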
CCHF vOTU inh-2: CCHFV vOTU protease inhibition, confirmation | inhibition, % at 11.5 µM | hit rate 17% among 1,900 | AID 686976 | Recombinant CCHFV vOTU, Pep-AMC fluorescence | shares compounds with CCHF vOTU inh-1
* = called active by the depositor; ? = inconclusive; . = no result given. An excerpt weighted towards active compounds, which were near 1.3% of everything screened. Unless noted, no stated cut-off is given here; in the data, active means inhibition above about 30%; inactive means the rest.

SMILES	SARS 3CLpro inh	ugtP null kill	Sa RN4220 lethal	CCHF vOTU inh-1	MazF activator	Mtb bLac sens	CCHF vOTU inh-2
Cc1ccc(-c2nnc(Oc3cccc(C)c3)c3ccccc23)cc1	7	5	-5	24	5	2	.
CCN1/C(=C2\C(=O)N(c3ccccc3)N=C2C)C=Cc2cc(C)ccc21	-2	4	3	11	4	-4	.
COc1cc(-c2ccc(Nc3ccccc3C(=O)O)c(OC)c2)ccc1Nc1ccccc1C(=O)O	4	55	27	51*	-2	.	39*
COc1ccccc1/C=C1/C(=O)N(c2ccccc2)N=C1C	2	.	.	71*	1	-1	-10
Cc1ccc(S(=O)(=O)N2[C@@H](c3ccccc3F)C(C(=O)O)=CC[C@H]2c2ccc(Cl)c(Cl)c2)cc1	.	77	5	16	-2	3	.
CC(Cn1nnc([N+](=O)[O-])n1)=NNC(=O)c1ccc(Cl)c(Cl)c1	.	45	16	.	.	.	.
COC(=O)C1CC1C(NS(=O)(=O)c1ccc2ccccc2c1)c1ccccc1 (configuration not stated)	.	-3	13	.	.	.	.
O=C(CCNS(=O)(=O)c1ccc(OC(F)(F)F)cc1)NCCc1c[nH]c2ccccc12	.	-11	4	30*	4	-3	-24
CCN(CC)CCCN1C(=O)C(=O)/C(=C(/O)c2ccccc2)C1c1cc(OC)ccc1OC (configuration not stated)	.	.	.	54*	14	2	-28
CCn1nc(/C=C/c2ccccc2)nc2c(=O)n(C)c(=O)nc1-2	5	99*	98*	124*	10	.	107*
CN1/C(=C/c2cccc[n+]2C)Sc2ccccc21	3	8	4	-7	-5	2	.
CC(=O)c1ccc(N2CCN(C(=O)c3ccc(OCc4c(C)noc4C)cc3)CC2)cc1	4	12	7	34*	3	?	4
CC1=C(CC(=O)c2ccccc2)C(=O)c2ccccc2C1=O	2	15	20	40*	5	100	34*
CCOc1cc(C(=O)Nc2ccc(S(=O)(=O)Nc3nnc(CC)s3)cc2)cc(OCC)c1OCC	10	9	2	38*	0	6	0
CCSc1nc(-c2ccccc2)cc(=O)[nH]1	.	-1	4	31*	6	-8	-12
CC(=O)Nc1ccc(S(=O)(=O)NCC(=O)OCC(=O)N2CCc3ccccc32)cc1	-5	5	4	30*	-1	-2	-15
Nc1nonc1-n1nnc(C(=O)NN=Cc2ccccn2)c1-c1ccccc1	.	-3	2	.	.	.	.
O=C1CSC(=S)N1N=Cc1ccc(O)c(O)c1O	.	-14	22	.	.	.	.
CC1(C)CCC(C)(C)c2cc(NC(=O)c3ccc(C(=O)O)cc3)ccc21	.	.	.	15	.	.	.
CSCC(=O)NC1CCCc2c1cnn2-c1cc(F)cc(F)c1 (configuration not stated)	2	6	1	30*	1	-3	-26
CC(=NNC(=S)Nc1c(C)cccc1C)c1ccc(O)cc1	.	6	-2	.	.	.	.
CCOc1ccc(N2C(=O)Nc3ccccc3C2(O)C(=O)NCc2ccc3c(c2)OCO3)cc1 (configuration not stated)	-4	-1	2	-7	0	6	.
COc1cccc(-c2cc(NC=O)c3ncc(-c4cccc(C(=O)N(C)C)c4)n3c2)c1	.	.	.	31*	.	.	-11
CC(C)(C)c1ccc(-c2cn(C[C@H](Cc3ccccc3)n3c(=O)c4ccccc4n3Cc3ccccc3)nn2)cc1	.	.	.	-6	.	.	.
COc1ccc(NC(=O)c2cccc(N3C(=O)NC4CC3(C)Oc3ccccc34)c2)cc1 (configuration not stated)	-1	3	2	-6	4	2	.
SMILES	SARS 3CLpro inh	ugtP null kill	Sa RN4220 lethal	CCHF vOTU inh-1	MazF activator	Mtb bLac sens	CCHF vOTU inh-2
COc1ccc(C2CC(=O)C=C(c3ccc4c(c3)OCO4)C2)cc1OC (configuration not stated)	.	8	7	.	.	.	.
CC(=NN1C(=O)c2ccccc2NC1c1ccccc1)c1ccccc1O (configuration not stated)	.	-1	1	.	.	.	.
COc1cc(C(=O)NNC(=S)NC(=O)c2ccc(Cl)cc2)cc(OC)c1OC	4	13	48	30*	5	94	-4
O=[N+]([O-])c1cc(S(=O)(=O)c2ccc(O)c([N+](=O)[O-])c2)ccc1O	0	7	3	43*	4	3	5
C[C@H]1c2cccc(O)c2C(O)=C2C(=O)[C@]3(O)C(O)=C(C(N)=O)C(=O)[C@@H](N(C)C)[C@@H]3[C@@H](O)[C@@H]21	.	.	.	.	4	99	.
CCOC(=O)c1cnc(-c2ccccc2)nc1Oc1ccc(OC)cc1	0	3	1	-10	-6	6	.
CN(C)c1ccc(-c2[nH][nH]c(=O)c2NC(=O)c2ccccn2)cc1	.	.	.	113*	.	.	2
C=CCn1c(=O)c(C(=O)NCc2ccc(Cl)cc2)c(O)c2ccccc21	2	50	11	-2	24	3	.
C=CCC[C@H](Cc1ccc(F)cc1)C(=O)OC[C@@H](Cc1c[nH]c2ccccc12)NC(=O)[C@H](CC=C)CC(=O)N(CCO)Cc1ccccc1	.	.	.	35*	-5	-8	7
COc1ccccc1NC(=O)COC(=O)c1ccc([N+](=O)[O-])s1	5	-4	0	80*	1	98	100*
O=C(NN=Cc1ccc([N+](=O)[O-])cc1)c1cccnc1	.	-2	-4	.	.	.	.
O=S1(=O)NC2c3ccccc3CC2O1 (configuration not stated)	-9	0	8	37*	1	1	-5
Cc1cc(C)c(NC(=O)COC(=O)c2ccc([N+](=O)[O-])s2)c(C)c1	-2	-7	1	54*	5	11	-17
CCOC(=O)C1=C(COC(=O)c2ccc3ccccc3c2O)NC(=O)NC1C (configuration not stated)	.	-11	3	36*	-398	3	-12
CCN(c1ccc(C(O)(C(=O)OC)C(F)(F)F)cc1)S(=O)(=O)c1ccccc1 (configuration not stated)	-4	4	10	9	5	-6	.
O=C(CN1CCN(Cc2ccccc2Cl)CC1)NN=Cc1cccs1	.	-9	-3	.	.	.	.
COC(=O)/C=C1\OCc2cc(OC)c(OC)cc21	.	.	.	37*	.	.	1
CCOC(=O)C1C2COc3ccc(Cl)cc3C2N2C(=O)CN(Cc3ccc(C)cc3)C(=O)[C@@]12C (some centres not stated)	.	-28	1	.	.	.	.
COc1ccc(-c2noc(-c3ccccc3F)n2)cc1	1	13	-2	10	-28	7	.
Cc1nc(-[n+]2nc(-c3ccncc3)nn2-c2ccccc2)sc1C	.	.	.	44*	.	.	-4
CCCCC[C@H](C)N1C[C@@H](COCc2ccccc2)Oc2cc(N3CC[C@H](O)C3)ccc2S1(=O)=O	.	.	.	40*	.	.	3
CCCCCCCCCCCCN1[C@@H](CC(=O)O)c2cc(F)ccc2S1(=O)=O	.	.	.	32*	-2	-8	42*
Cc1ccc(NC(=O)COC(=O)c2ccc([N+](=O)[O-])s2)c(C)c1	1	3	6	-1	-5	95	.
CC(=O)N1N=C(c2cccs2)CC1c1cccs1 (configuration not stated)	-4	2	6	1	9	2	.
CCC(Cc1ccccc1)=NNC(=O)c1cccc(Br)c1	.	8	3	.	.	.	.
COC(=O)C1=C(c2ccc(S(C)(=O)=O)cc2)CC2CCC1N2C(=O)NC1CC1 (configuration not stated)	.	0	5	.	.	.	.
O=C(c1ccc(S(=O)(=O)c2ccccc2)cc1)N1CCc2ccccc2C1	7	-1	7	35*	-10	2	-17

Screening data: PubChem, several laboratories
